Records with an inconclusive call do not appear. A call without a number means that no potency is given here. Active and inactive are the calls of the source. The call rests on the fitted dose curve; in most records, active means well fitted inhibition curve with a large enough effect; inconclusive means small, poorly fitted or top-dose-only effect; inactive means no such curve, though single readings can be large or run the other way.
Assay: qHTS assay for measurement of the activity of small molecule inhibitors on Zika virus induced Caspase-3 activity in human iPSC derived neural progenitor cells (hNPCs) (AID 1224857); further: nearly all actives have a fitted effect of over 65% in size
Settings: hNPCs ZIKV-induced caspase-3/7, Caspase-Glo luminescence, 6 h; series mostly up to 45.7 µM
Source text: National Center for Advancing Translational Sciences [NCATS]
Johns Hopkins University School of Medicine
Increase in the Caspase-3 activity indicates an activation of apoptosis cell death pathway caused by Zika virus infection in certain types of neuronal cells including human neural progenitor cells (hNPCs), astrocytes, and astrocytoma cell line (SNB-19). This cell-based caspase-3 activity assay measures the increased caspase-3 activity in the human iPSC derived neural progenitor cells (hNPCs) after a 6-hour Zika virus infection with a luminescence readout. A decrease in the luminescence signal in this assay by small molecule treatment indicates an inhibitory effect of that small molecule on the Zika virus induced caspase-3 activity that may correlate with its effect on reduction of Zika virus caused cell death.
The medium for hNPCs consists of DMEM/F12, N2 supplement (ThermoFisher, Cat.# 17502048), NEAA (ThermoFisher, Cat. # 11140050), 2 ug/ml heparin, 2 uM cyclopamine, and B27 (ThermoFisher, Cat. # 17504044). A Caspase-Glo 3/7 assay kit (catalog number G8092; Promega, Madison, WI) was used to detect caspase-3 activity induced by Zika virus infection in human cells. The reagent mixture was reconstituted as described in the protocol from the manufacturer. Polystyrene tissue culture treated and PDL coated white plates were obtained from Greiner Bio-One (Monroe, NC). Cells were seeded in 384- or 1536-well assay plates and cultured at 37 C with 5% CO2 for 16 to 20 hours. The typical cell seeding density in the 1536-well plate assay is 350 cells/well in 3 ul medium for hNPCs in tissue culture treated plates. Compounds were added to cells and incubated for one hour before addition of ZIKV solution to cells (2 FFU/cell). After incubation at 37 C with 5% CO2 for 6 hours, the reagent mixture of Caspase-Glo 3/7 assay kit was added to each well, followed by incubation at room temperature for 30 minutes. The luminescence intensity of the assay plates was measured using a ViewLux plate reader (PerkinElmer). Data were normalized by using the cell-containing wells without ZIKV as a negative control (0% induction of caspase 3/7 activity) and wells containing ZIKV infected cells (Caspase-3 activity induced) as a positive control (100% induction of caspase 3 activity). The percentage inhibitions of the increased Caspase-3 activity by small molecule inhibitors were then calculated.
Potency means the concentration at half of the fitted maximal effect.

Compound	Potency
NC(N)=NC(=O)c1nc(Cl)c(N2CCCCCC2)nc1N	inactive
CC1CN(S(=O)(=O)c2cccc3cnccc23)CCN1 (stereo not given)	inactive
O=C1NC(=O)/C(=C/c2ccc(-c3ccc(F)cc3O)o2)S1	10 µM (active)
O=c1[nH]c2ccccc2n1CCCN1CCN(C(c2ccccc2)c2ccccc2)CC1	inactive
O=C(NOCC1CC1)c1cc(Br)c(F)c(F)c1Nc1ccc(I)cc1Cl	inactive
COc1cc2c(CCNC(C)=O)c[nH]c2cc1Cl	inactive
NC(=O)C(c1ccccc1)(c1ccccc1)[C@@H]1CCN(CCc2ccc3c(c2)CCO3)C1	inactive
CS(=O)(=O)c1ccc(-n2nc(C(F)(F)F)cc2-c2ccc(F)cc2)cc1	inactive
COc1cc(OC)c(/C=C2/C(=O)Nc3ccccc32)c(OC)c1	inactive
COc1ccc(C(=O)/C(Cc2cc(OC)c(OC)c(OC)c2)=C(\C(=O)O)c2ccc3c(c2)OCO3)cc1	inactive
O=c1[nH]c2cc([N+](=O)[O-])c([N+](=O)[O-])cc2[nH]c1=O	inactive
Oc1ccccc1O	inactive
CC[C@@H](C)[C@H]1O[C@]2(CC[C@@H]1C)C[C@@H]1C[C@@H](C/C=C(\C)[C@@H](O[C@H]3C[C@H](OC)[C@@H](O[C@H]4C[C@H](OC)[C@@H](O)[C@H](C)O4)[C@H](C)O3)[C@@H](C)/C=C/C=C3\CO[C@@H]4[C@H](O)C(C)=C[C@@H](C(=O)O1)[C@]34O)O2	inactive
Oc1cc(O)cc(/C=C/c2ccc(O)c(O)c2)c1	7.94 µM (active)
CNc1ncnc2c1ncn2[C@@H]1O[C@H](CO)C(O)[C@H]1O (stereo not given in full)	inactive
NCCCCC(=O)O	inactive
NC[C@@H]1O[C@H](C23CC4CC(CC(C4)C2)C3)Cc2c1ccc(O)c2O	inactive
CCCN(CC1CC1)c1nc(C)nc(Nc2c(Cl)cc(Cl)cc2Cl)c1Cl	inactive
Clc1ccc(N2CCN(Cc3c[nH]c4ncccc34)CC2)cc1	inactive
O=C(/C=C/c1ccc(O)c(O)c1)OCCc1ccccc1	inactive

Compound	Potency
O=c1cc(-c2ccccc2)oc2ccccc12	35.5 µM (active)
O=C(Nc1ccc2[nH]ncc2c1)C1CCC1	inactive
C=CCc1cccc(/C=N/NC(=O)CN2CCN(Cc3ccccc3)CC2)c1O	inactive
N[C@@H](CC(=O)O)C(=O)O	inactive
O=C1CN(/N=C/c2ccc(-c3ccc([N+](=O)[O-])cc3)o2)C(=O)N1	inactive
c1ccc(-c2ccccn2)nc1	inactive
O=C(Nc1ccncc1)c1cc([N+](=O)[O-])ccc1Cl	inactive
CCCCN(CC)c1nc(C)nc2c1c(C)cn2-c1c(C)cc(C)cc1C	inactive
CC(C)(C)NCC(O)COc1nsnc1N1CCOCC1 (stereo not given)	inactive
Cc1ccc(O)c(-n2nc3ccccc3n2)c1	inactive
Nc1nc(SCc2ccc([N+](=O)[O-])cc2)c2ncn([C@@H]3O[C@H](CO)C(O)[C@H]3O)c2n1 (stereo not given in full)	inactive
C[N+](C)(C)CCOP(=O)(O)OP(=O)([O-])OC[C@H]1O[C@@H](n2ccc(N)nc2=O)[C@H](O)C1O (stereo not given in full)	inactive
O=c1[nH]c2cc(C(F)(F)F)ccc2n1-c1cc(C(F)(F)F)ccc1O	inactive
Oc1cc2c(cc1O)CN(C(=S)NCCc1ccc(Cl)cc1)CCC2	inactive
Cn1c(=O)c2[nH]c(-c3ccccc3)nc2n(C)c1=O	inactive
O=C(O)CC1CCCc2ccccc2C1O (stereo not given)	inactive
CCCC(CCC)C(=O)OC1CC2CCC(C1)[N+]2(C)C (stereo not given)	inactive
CC(C)NCC(O)COc1cccc2ccccc12 (stereo not given)	inactive
N=C(N)N	inactive
COc1cccc(OC)c1OCCNCC1COc2ccccc2O1 (stereo not given)	inactive

Source: PubChem BioAssay (NCATS)
